Assay results taken from PubChem BioAssay (NCI).
Compounds without any hit were thinned out: in the full panel of roughly 83,000, 20% have a hit.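 48-hour exposure, single concentration, 96-well plates; percent growth endpoint where 0 means no net growth. Active: below 10.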 Values without a mark were called inactive. Calls of active or inactive are those of the source.

Experiments:
Experiment in all cases: NCI-60 one-dose screen, 48 h (100 = growth as untreated, 0 = no growth, -100 = all killed)
HCT-15 colon = conditions: 10 µM unless noted
HT29 colon = conditions: 10 µM unless noted
SNB-75 CNS = conditions: 10 µM unless noted
SNB-19 CNS = conditions: 10 µM unless noted
U251 CNS = conditions: 10 µM unless noted
PC-3 prostate = conditions: 10 µM unless noted
SK-MEL-5 melanoma = conditions: 10 µM unless noted
UACC-62 melanoma = conditions: 10 µM unless noted
LOX IMVI melanoma = conditions: 10 µM
SK-MEL-28 melanoma = conditions: 10 µM unless noted
SK-MEL-2 melanoma = conditions: 10 µM unless noted
EKVX NSCLC = conditions: 10 µM unless noted
SN12C renal = conditions: 10 µM unless noted
UO-31 renal = conditions: 10 µM unless noted
TK-10 renal = conditions: 10 µM unless noted
ACHN renal = conditions: 10 µM unless noted
CAKI-1 renal = conditions: 10 µM unless noted
A498 renal = conditions: 10 µM unless noted
CCRF-CEM leukemia = conditions: 10 µM unless noted
MOLT-4 leukemia = conditions: 10 µM unless noted

Row | SMILES | growth (HCT-15 colon) [%] | growth (HT29 colon) [%] | growth (SNB-75 CNS) [%] | growth (SNB-19 CNS) [%] | growth (U251 CNS) [%] | growth (PC-3 prostate) [%] | growth (SK-MEL-5 melanoma) [%] | growth (UACC-62 melanoma) [%] | growth (LOX IMVI melanoma) [%] | growth (SK-MEL-28 melanoma) [%] | growth (SK-MEL-2 melanoma) | growth (EKVX NSCLC) [%] | growth (SN12C renal) [%] | growth (UO-31 renal) [%] | growth (TK-10 renal) [%] | growth (ACHN renal) [%] | growth (CAKI-1 renal) [%] | growth (A498 renal) [%] | growth (CCRF-CEM leukemia) | growth (MOLT-4 leukemia) [%]
1 | Cc1ccc2nc(-c3ccc(N=Cc4ccccc4O)cc3)sc2c1 | 80.1 | 93.4 | 47.4 | 92.3 | 91.6 | 85.4 | 109 | 84.7 | 86.9 | 110 | 101% | 90.3 | 90.4 | 60 | 139 | 90.6 | 67.7 | 64.5 | 77.4% | 82.3
2 | O=Cc1c(O)c2ccccc2[nH]c1=O | 95.2 | 116 | 77.9 | 104 | 94.3 | 94.4 | 95.1 | 87.9 | 98.5 | 107 | 106% | 113 | 92.3 | 81.6 | 106 | 91.5 | 98.1 | 119 | 108% | 104
3 | N#C/C(=C\NC(=S)N=Nc1c(O)[nH]c2ccccc12)c1nc2ccccc2s1 | 101 | 106 | 85.1 | 104 | 92.5 | 86.1 | 94.9 | 94.3 | 96.6 | 112 | 105% | 99.3 | 110 | 79.2 | 140 | 89.6 | 96.2 | 89 | 93.4% | 99.4
4 | O=C(c1ccccc1)c1ccc(-c2ccc(O)cc2)cc1 | 57 | 120 | 43.5 | 59.7 | 37.3 | 76.8 | 23.6 | 48.5 | 73.4 | 75.1 | 59.1% | 64.5 | 83.2 | 45.2 | 68.7 | 50.4 | 103 | 65.1 | 60.7% | 120
5 | CCCCn1cnc2c(=O)[nH]cnc21 | 105 | 104 | 89.6 | 96.9 | 109 | 94.2 | 119 | 95.7 | 109 | 107 | 107% | 97.9 | 105 | 94.7 | 109 | 89.7 | 98.4 | 108 | 96.7% | 96.2
6 | CC(=O)NNC(=S)N/C=C/c1c(C)ccc([N+](=O)[O-])c1[N+](=O)[O-] | 96.5 | 105 | 88.5 | 113 | 112 | 97.2 | 105 | 98.5 | 96 | 101 | 92.3% | 99.3 | 96.2 | 92 | 118 | 98.1 | 98.8 | 105 | 99.9% | 95.5
7 | CCOC(=O)c1ccc(NC(C)=O)o1 | 106 | 102 | 94.3 | 97.1 | 94.1 | 95.8 | 97.9 | 90.4 | 95.4 | 118 | 99.6% | 111 | 95.1 | 87.4 | 100 | 108 | 103 | 63 | 98.8% | 79.1
8 | O=C(NC1CCCCC1)c1ccc(Cl)cc1 | 108 | 101 | 90 | 101 | 98.6 | 102 | 101 | 97.6 | 97.4 | 112 | 115% | 98.5 | 103 | 94.7 | 102 | 104 | 102 | 82.4 | 98.4% | 95.2
9 | Cc1cc(Cc2ccccc2)c(O)c(Cc2ccccc2)c1 | 89.8 | 104 | 75.5 | 102 | 86.5 | 88.3 | 98.6 | 71.4 | 80.7 | 106 | 111% | 112 | 79.7 | 64.6 | 98.8 | 92.9 | 80.5 | 98.6 | 98.2% | 64.6
10 | Nc1c(Br)cc(O)c2c1C(=O)c1ccccc1C2=O | 47.7 | 54 | 110 | 95.2 | 92 | 84.6 | 96.7 | 87.4 | 34.4 | 112 | 55.4% | 96.6 | 80.9 | 85.1 | 91.1 | 97.1 | 83.8 | 76.4 | 56.5% | 50.1
11 | C=CC(=O)OC1CCC(C(C)(C)CC)CC1 (stereo not given) | 98.2 | 112 | 95.4 | 109 | 116 | 104 | 104 | 109 | 101 | 110 | 108% | 117 | 103 | 83.9 | 101 | 110 | 115 | 87.2 | 106% | 107
12 | O=c1nc(Nc2cccc(Cl)c2)oc2cc(Cl)oc(=O)c12 | 83.4 | 85.5 | 67.2 | 94.3 | 79.6 | 61.8 | 106 | 78.7 | 73.5 | 85.5 | -14.9% (active) | 116 | 86.1 | 47.9 | 98.1 | 81.3 | 79.6 | 103 | 56.7% | 21.5
13 | NC(=O)N1CCOCC1 | 106 | 92.4 | 66 | 101 | 107 | 87.1 | 105 | 104 | 107 | 106 | 105% | 108 | 109 | 79.8 | 92.4 | 110 | 115 | 92.7 | 88.9% | 93.7
14 | CCOC(=O)c1cc(Cl)c(O)c(Cl)c1 | 104 | 103 | 103 | 106 | 104 | 101 | 102 | 105 | 102 | 106 | 106% | 109 | 107 | 92.3 | 108 | 103 | 109 | 104 | 90.8% | 89.6
15 | COc1ccc(C(=O)C(=O)c2ccccc2)cc1 | 91.9 | 107 | 104 | 100 | 101 | 104 | 90.7 | 99.2 | 100 | 110 | 110% | 102 | 98.7 | 95.3 | 108 | 101 | 99.9 | 97.5 | -54.2% (active) | 101
16 | CCC(=O)Oc1ccc2ccccc2c1 | 104 | 104 | 82.4 | 97.9 | 93.9 | 77 | 91.6 | 92.1 | 92.2 | 110 | 95.2% | 95.7 | 91 | 71.6 | 105 | 98.7 | 91.2 | 82.7 | 89.8% | 99
17 | O=[N+]([O-])c1ccc2[nH]c(=S)n(/C=C(/c3ccc(Cl)cc3Cl)S(=O)(=O)Cc3ccc(Cl)cc3Cl)c2c1 | 101 | 98.9 | 108 | 102 | 98.1 | 94.7 | 101 | 101 | 98.6 | 110 | 102% | 92.9 | 94.6 | 97.2 | 101 | 98.1 | 97.4 | 103 | 103% | 98.3
